Compound activity: PubChem BioAssay, Broad Institute
DUX4 txn inh: blocks DUX4-driven transcriptional activation; 293T-iDUX4 ZSCAN4-Gaussia luciferase reporter, 24 h; hits give low values; AID 1224904; 37,000 compounds, 0.8% hits; activity change, negative = inhibition, % (test concentration not listed);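 active means mean inhibition of at least 10% in the main channel, exceeding the control channel by a set limit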
Hits are given with their value; - = inactive; ! = repeats disagree. The entries come from a sample that favours hits as a whole.

SMILES | DUX4 txn inh
COc1cccc(-c2ccc(C3[C@H]4CNC[C@@H]3N4S(=O)(=O)Cc3ccccc3)cc2)c1 (stereo partly drawn) | -
COc1ccc2c3c(n(C)c2c1)[C@@H](CO)N(C)CC31CN(C(=O)c2ccccc2F)C1 | -35.1
O=C1CNC[C@@H]2[C@@H](c3ccc(C#Cc4cccnc4)cc3)[C@@H](CO)N12 | -19.5
N#Cc1ccc(-c2ccc([C@H]3[C@H]4CN(C(=O)Cc5ccccc5)CC(=O)N4[C@H]3CO)cc2)cc1 | -
C[C@@H]1CN([C@H](C)CO)C(=O)c2ccccc2-c2ccccc2CO[C@@H]1CN(C)Cc1ccc(C(F)(F)F)cc1 | -25
C[C@H]1CN([C@@H](C)CO)C(=O)Cc2cc(NC(=O)c3ccncc3)ccc2O[C@@H]1CN(C)Cc1ccc2c(c1)OCO2 | -
COc1ccc(C#Cc2ccc3c(c2)[C@H]2[C@H](CCN2C(=O)c2ccccc2F)[C@H](CO)N3)cc1 | -31.6
C[C@H](CO)N1C[C@H](C)[C@@H](CN(C)Cc2ccc(C(F)(F)F)cc2)OCc2cnnn2CCCC1=O | -
COc1ccc2c3c([nH]c2c1)[C@H](CO)N(Cc1cc(F)ccc1F)CC31CCN(C(=O)CN(C)C)CC1 | -
C[C@@H]1CCCCO[C@@H](CN(C)S(=O)(=O)c2ccccc2)[C@@H](C)CN([C@H](C)CO)C(=O)c2cc(NS(C)(=O)=O)ccc2O1 | -
CN(C)CC(=O)Nc1ccc2c(c1)[C@H]1C[C@H](CC(=O)NCCc3ccccc3)O[C@H](CO)[C@H]1O2 | -
OC[C@@H]1Nc2ccc(C#Cc3cccc(F)c3)cc2[C@H]2NCC[C@@H]12 | -
O=C(C1CCC1)N1CC2(C1)[C@H](c1ccccc1)[C@H](CO)N2Cc1ccccc1F | -
CNC[C@@H]1OCCCC[C@H](C)Oc2ccc(NS(=O)(=O)c3c(C)noc3C)cc2C(=O)N([C@@H](C)CO)C[C@@H]1C | -
C[C@H](CO)N1C[C@H](C)[C@@H](CN(C)Cc2cccc(C(=O)O)c2)OCc2ccccc2-c2c(n(C)c3ccccc23)C1=O | -
CN(C)c1ccc2c(c1)[C@@H]1C[C@@H](CC(=O)N3CCc4ccccc4C3)O[C@H](CO)[C@@H]1O2 | -
c1cncc(-c2ccc(C3[C@@H]4CN(Cc5nccs5)C[C@H]3N4)cc2)c1 (stereo partly drawn) | -35!
OC[C@@H]1[C@@H](c2ccc(/C=C/c3ccccc3)cc2)[C@@H]2CN(Cc3cncnc3)CCCCN12 | -
O=C1CNC[C@H]2[C@@H](c3ccc(C#CC4CCCCC4)cc3)[C@H](CO)N12 | -
O=C(c1cccnc1)N1C[C@@H]2N[C@H](C1)C2c1ccc(-c2ccccc2)cc1 (stereo partly drawn) | -
CCCC#Cc1ccc([C@H]2[C@H]3CN(C(=O)Nc4ccccc4)CC(=O)N3[C@H]2CO)cc1 | -
C[C@@H]1CN([C@@H](C)CO)C(=O)CCCn2nncc2CO[C@H]1CN(C)Cc1ccc(C(=O)Nc2ccccc2N)cc1 | -25
O=C(C1CCCCC1)N1CC2(C1)[C@@H](c1ccccc1)[C@H](CO)N2Cc1nccs1 | -
O=S(=O)(c1ccccc1)N1CCCCN2[C@H](CO)[C@@H](c3ccc(C#CC4CCCC4)cc3)[C@@H]2C1 | -
COCC(=O)N1[C@H](C(=O)NCc2ccccc2Cl)[C@@H](CO)[C@@H]2Cn3c(cccc3=O)[C@@H]21 | -
SMILES | DUX4 txn inh
COc1ccccc1NC(=O)N[C@H]1C=C[C@H](CC(=O)N[C@H](C)c2ccccc2)O[C@H]1CO | -
COCC(=O)N1CC[C@@H]2[C@@H](CO)Nc3ccc(C#Cc4ccc(F)cc4)cc3[C@@H]21 | -
N#Cc1ccc(-c2ccc(C3[C@H]4CNC[C@@H]3N4C(=O)Nc3ccc(Cl)cc3)cc2)cc1 (stereo partly drawn) | -
CO[C@H]1CN(C)C(=O)c2ccc(NC(=O)C3CCOCC3)cc2OC[C@H](C)N(Cc2cccnc2)C[C@H]1C | -
N#Cc1ccc(-c2ccc(C3[C@@H]4CN(C(=O)Cc5ccccc5)C[C@H]3N4)cc2)cc1 (stereo partly drawn) | -53.2!
COc1ccc(CNC(=O)C[C@@H]2C[C@H]3c4cc(NC(=O)CN(C)C)ccc4O[C@H]3[C@H](CO)O2)cc1 | -
COc1ccc2c3c([nH]c2c1)[C@H](CO)N(CC1CC1)CC31CN(C(=O)c2ccccc2)C1 | -24.1
C/C=C/c1ccc(C2[C@@H]3CN(C(=O)Cc4ccncc4)C[C@H]2N3)cc1 (stereo partly drawn) | -
CCS(=O)(=O)N1CC2(C1)[C@H](c1ccccc1)[C@@H](CO)N2C(=O)C1CCC1 | -
O=C(C[C@@H]1C[C@@H]2c3cc(NC(=O)Cc4ccncc4)ccc3O[C@@H]2[C@@H](CO)O1)NCC1CC1 | -
COc1cccc(-c2ccc(C3[C@@H]4CN(S(=O)(=O)Cc5ccccc5)C[C@H]3N4)cc2)c1 (stereo partly drawn) | -21.8
C[C@@H]1CCCCO[C@@H](CN(C)C(=O)Nc2cccc3ccccc23)[C@H](C)CN([C@H](C)CO)C(=O)c2cc(NC(=O)c3ccncc3)ccc2O1 | -
O=C(C[C@@H]1CC[C@@H](NC(=O)CC2CC2)[C@@H](CO)O1)NCc1ccc(-c2ccccc2)cc1 | -
C[C@H]1CN([C@@H](C)CO)C(=O)CCCn2nncc2CO[C@@H]1CN(C)Cc1ccc(C(=O)O)cc1 | -
COc1ccc(NC(=O)N2C[C@@H]3N[C@H](C2)C3c2ccc(-c3cccc(F)c3)cc2)cc1 (stereo partly drawn) | -
COCC(=O)N1CC[C@@H]2[C@H]1c1cc(-c3ccc(C#N)cc3)ccc1N[C@@H]2CO | -34
C[C@H](CO)N1C[C@H](C)[C@H](CN(C)Cc2ccc(O)cc2)OCc2ccccc2-c2c(n(C)c3ccccc23)C1=O | -
CN(C)CC(=O)Nc1ccc2c(c1)[C@H]1C[C@H](CC(=O)N3CCCCC3)O[C@H](CO)[C@H]1O2 | -
CN1C(=O)c2cc(NS(=O)(=O)c3ccc(F)cc3)ccc2OC[C@H]2O[C@@H](CC(=O)Nc3cccc4ccccc34)CC[C@@H]21 | -
O=C(C1CCOCC1)N1CC2(C1)[C@H](c1ccccc1)[C@@H](CO)N2Cc1ccc(Cl)cc1 | -
CCCC(=O)N1CC2(CN(Cc3nccs3)C2)c2c([nH]c3cc(OC)ccc23)[C@@H]1CO | -
O=C(C[C@@H]1C=C[C@H](NC(=O)c2cnccn2)[C@@H](CO)O1)NCc1ccccc1F | -
COc1cccc(S(=O)(=O)N2C[C@@H]3N[C@H](C2)C3c2ccc(-c3ccccc3C)cc2)c1 (stereo partly drawn) | -35.6!
Cc1ccccc1S(=O)(=O)N1C[C@H](O)COC[C@@H]2O[C@H](CC(=O)NCCc3ccccc3)CC[C@H]21 | -
N#C[C@H]1[C@H](c2ccc(-c3cccc(F)c3)cc2)[C@@H](CO)N1c1nc(-c2ccccc2)cs1 | -
C[C@H]1CN([C@@H](C)CO)C(=O)c2ccccc2-c2ccccc2CO[C@H]1CN(C)Cc1ccc(O)cc1 | -
COCCNC(=O)C[C@H]1C[C@H]2c3cc(NC(=O)Nc4ccccc4F)ccc3O[C@H]2[C@H](CO)O1 | -
O=C(C1CCCC1)N1CC2(C1)[C@@H](c1ccccc1)[C@H](CO)N2Cc1ccccc1F | -
COc1ccccc1CNC(=O)C[C@@H]1CC[C@@H]2[C@H](COC[C@@H](O)CN2C(=O)Nc2ccc(Cl)cc2)O1 | -
